PubChem BioAssay (EPA / NIEHS)
Results filed as inconclusive are left out. Active and inactive are the calls of the source. The calls were made as follows: active = hit-call score of the fitted dose curve at least 0.9, where 1 is the maximum; inconclusive = response in the unintended direction; inactive = score below 0.9.

test: ATG_M_32_TRANS: Attagene TRANS-FACTORIAL HepG2 Assay for M32 Transcription Factor (Internal Marker) (AID 2282984); conditions: HepG2 Attagene TRANS M32 internal marker reporter
Experimental: ATG_TRANS is a cell-based, multiplexed-readout assay that uses HepG2, a human liver cell line, with measurements taken at 24 hours after chemical dosing in a 24-well plate.ATG_M_32_TRANS is one of 30 assay component(s) measured or calculated from the ATG_TRANS assay. It is designed to make measurements of mRNA induction, a form of inducible reporter, as detected with fluorescence intensity signals by Reverse transcription polymerase chain reaction (RT-PCR) and Capillary electrophoresis technology.Data from the assay component ATG_M_32_TRANS was analyzed into 1 assay endpoint. This assay endpoint, ATG_M_32_TRANS, was analyzed in the positive analysis fitting direction relative to DMSO as the negative control and baseline of activity. Using a type of inducible reporter, measures of mRNA for gain-of-signal activity can be used to understand the background control at the transcription factor-level as they relate to the gene . Furthermore, this assay endpoint can be referred to as a secondary readout, because this assay has produced multiple assay endpoints where this one serves a background control function. To generalize the intended target to other relatable targets, this assay endpoint is annotated to the background measurement intended target family, where the subfamily is internal marker.
Human liver HepG2 cells are transiently transfected with multiple reporter transcription units (MRTUs) in 6-well plates using FuGene 6 reagent (Roche; 3 ml FuGene/1 mg DNA). The MRTU constructs are regulated by a cis-regulating element (promoter). […] A major difference between the CIS and TRANS system is that in CIS activities of endogenous TFs are measured, whereas the TRANS assay evaluates changes in activities of exogenous, chimeric NR-Gal4 proteins. […] At the end of 24 hour incubation, total RNA was isolated using TriZol reagent (Invitrogen). The isolated RNA is then reverse-transcribed using oligo(dT) primer and Mo-MLV reverse transcriptase (Invitrogen) with DNAse I (Ambion) treatment for 30 min. The one-tenth of the produced cDNA was amplified by PCR using Taq DNA polymerase (Invitrogen) and two reporter sequence-specific primers. The PCR products were fluorescently labeled by primer extension with 6-arboxyfluorescein (6-FAM) 5'-labeled reporter sequence-specific primer (2 min at 95 C, 20 s at 68 C and 10 min at 72 C) and these products were digested with 5U of HpaI (New England Biolabs) for 2h at 37 C. The fragments were purified using Qiaquick PCR columns (Qiagen), analyzed on an ABI 3130xL genetic analyzer (Applied Biosystems) with peak positions identified by using a set of X-rhodamine (ROX)-labeled MapMarker1000 molecular weight standards (BioVentures). The raw capillary electrophoresis data was processed using Attagraph software (Attagene).

outcome, inactive:
CC(N)=O
CCCCCCCCCC[N+](C)(C)[O-]
O=C(O)c1cccnc1
CCOCCOCCO
CC(=O)[C@@]1(O)CC[C@H]2[C@@H]3CCC4=CC(=O)CC[C@]4(C)[C@H]3CC[C@@]21C
O=C(NS(=O)(=O)/C=C/c1cccs1)c1ccc(F)cc1Br
Cc1c(C)c2c(c(C)c1O)CCC(C)(COc1ccc(CC3SC(=O)NC3=O)cc1)O2 (stereo not given)
C#CC(O)C(CC)CCCC (stereo not given)
Oc1ccc(O)cc1
NC(=Nc1ccccc1)Nc1ccccc1
O=C1O[C@H]([C@H](O)CO)C(O)=C1O
CC(C)COC(=O)CCCCC(=O)OCC(C)C
CC(=O)CC(c1ccccc1)c1c(O)c2ccccc2oc1=O (stereo not given)
CCCCOC(=O)CCCCC(=O)OCCCC
COc1ccc(OC(F)(F)F)cc1CN[C@H]1CCCN[C@H]1c1ccccc1
CC(=O)OC1CC(C)OC(C)O1 (stereo not given)
CCCC[C@H]1CN(CC2CCOCC2)C(=O)OC12CCN(C1(C)CCN(C(=O)c3c(C)ncnc3C)CC1)CC2
CC(=O)O[C@]1(C(C)=O)CC[C@H]2[C@@H]3C=C(Cl)C4=CC(=O)[C@@H]5C[C@@H]5[C@]4(C)[C@H]3CC[C@@]21C
CCC(C)N(C)C(=O)c1cc2ccccc2c(-c2ccccc2Cl)n1 (stereo not given)
CCCCCCCC(=O)OC
N[C@@H](Cc1c[nH]c2ccccc12)C(=O)O
CCCCCCC(C=O)=Cc1ccccc1
CC(C)(C)c1ccccc1
CS(=O)(=O)c1ccc([C@@H](C[C@H]2CCC(=O)C2)C(=O)Nc2cnccn2)cc1Cl
CCc1cc(C2=C(C(=O)O)N(c3ccccc3C(F)(F)F)S(=O)(=O)c3ccccc32)cc2c1OCO2
CCCCc1nc2cccnc2n1Cc1ccc(-c2ccccc2-c2nnn[nH]2)cc1
CC(=O)O
Oc1ccccc1O
Cc1cc(SC2=C(O)C[C@@](CCc3ccc(N)cc3)(C(C)C)OC2=O)c(C(C)(C)C)cc1CO
O=Cc1ccccc1C=O
O=C1CCCCC1
C/C=C/C=C/C(=O)O
CC(C)(O)c1ccc(CNC(=O)c2cccnc2Oc2ccc(F)cc2)cc1
CN(C)C(=O)NC1(c2ccccc2)CCN(CCC[C@]2(c3ccc(Cl)c(Cl)c3)CCCN(C(=O)c3ccccc3)C2)CC1
O=NO
CSc1ccc(Oc2ccc(S(N)(=O)=O)cc2CN(C)C)cc1C
O=C(O)CN(CC(=O)O)CC(=O)O
CCN(CC)CCOc1ccc(C(=C(Cl)c2ccccc2)c2ccccc2)cc1
CN(C)CCCN1c2ccccc2Sc2ccc(Cl)cc21
NCCOCCOCCN
